Assay results reported in PubChem BioAssay (EPA / NIEHS).
Calls of active or inactive are those of the source. Rule for the calls: active = hit-call score of the fitted dose curve at least 0.9, where 1 is the maximum; inactive = score below 0.9.

How the values were obtained:
[1] = read-out: Thrombomodulin, THBD (gene 7056); test: BSK_CASM3C_Thrombomodulin: BioMAP Diversity Plus: CASM3C Assay for Thrombomodulin Biomarker Activity (AID 2283051); details: primary human coronary artery smooth muscle cells; actives raise or lower the signal;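 note: thrombomodulin protein level measured by ELISA 24 h after dosing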
[2] = read-out: Tissue Factor, F3 (gene 2152); test: BSK_CASM3C_TissueFactor: BioMAP Diversity Plus: CASM3C Assay for Tissue Factor Biomarker Activity (AID 2283052); details: primary human coronary artery smooth muscle cells; actives raise or lower the signal;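 note: cell surface tissue factor protein level read by ELISA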
[3] = read-out: Interferon-gamma inducible Protein 10 (IP10), CXCL10 (gene 3627); test: BSK_hDFCGF_IP10: BioMAP Diversity Plus: hDFCGF Assay for Interferon-gamma inducible Protein 10 (IP10) Biomarker Activity (AID 2283053); details: primary human foreskin fibroblasts; actives raise or lower the signal
Summary of the method: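 Human foreskin fibroblast primary cells (hDFCGF system) were dosed with chemical and assayed at 24 h; IP-10 measured by ELISA. Activity fitted bidirectionally relative to DMSO negative control as baseline.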

[4] = read-out: Urokinase-type plasminogen activator receptor (uPAR), PLAUR (gene 5329); test: BSK_CASM3C_uPAR: BioMAP Diversity Plus: CASM3C Assay for Urokinase-type plasminogen activator receptor (uPAR) Biomarker Activity (AID 2283054); details: primary human coronary artery smooth muscle cells; actives raise or lower the signal;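 note: cell-surface uPAR protein level quantified by ELISA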
[5] = read-out: Vascular cell adhesion molecule 1 (VCAM1), VCAM1 (gene 7412); test: BSK_CASM3C_VCAM1: BioMAP Diversity Plus: CASM3C Assay for Vascular cell adhesion molecule 1 (VCAM1) Biomarker Activity (AID 2283055); details: primary human coronary artery smooth muscle cells; actives raise or lower the signal;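 note: VCAM-1 protein level quantified by ELISA on the cells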
[6] = read-out: Epidermal growth factor receptor (EGFR), EGFR (gene 1956); test: BSK_hDFCGF_EGFR: BioMAP Diversity Plus: hDFCGF Assay for Epidermal growth factor receptor (EGFR) Biomarker Activity (AID 2283057); details: primary human foreskin fibroblasts; actives raise or lower the signal
Summary of the method: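 Primary human foreskin fibroblasts were exposed to compound for 24 h, after which cell-surface EGFR was quantified by ELISA. Activity was fitted bidirectionally against the DMSO negative control as baseline.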

[7] = read-out: Interleukin-8 (IL8), CXCL8 (gene 3576); test: BSK_hDFCGF_IL8: BioMAP Diversity Plus: hDFCGF Assay for Interleukin-8 (IL8) Biomarker Activity (AID 2283058); details: primary human foreskin fibroblasts; actives raise or lower the signal
Summary of the method: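 Primary human foreskin fibroblasts (hDFCGF system) dosed with chemical; IL-8 measured by ELISA 24 hours later. Bidirectional curve fitting relative to DMSO baseline; cytotoxicity tracked in parallel cultures by SRB total protein staining.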

[8] = BSK_hDFCGF_Proliferation: Cell Proliferation Assessment in the BioMAP Diversity Plus: hDFCGF Assay (AID 2283059); details: primary human foreskin fibroblasts;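 note: curves fitted for both rise and fall of signal versus DMSO baseline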
Summary of the method: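 Steps: dose primary human dermal fibroblasts (foreskin); […] fix in 10% TCA; stain with 0.1% SRB; read 560 nm; fit gain or loss of signal against DMSO.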

[9] = read-out: Macrophage colony-stimulating factor (MCSF), CSF1 (gene 1435); test: BSK_hDFCGF_MCSF: BioMAP Diversity Plus: hDFCGF Assay for Macrophage colony-stimulating factor (MCSF) Biomarker Activity (AID 2283060); details: primary human foreskin fibroblasts; actives raise or lower the signal
Summary of the method: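 Human foreskin fibroblast primary cultures; M-CSF measured by ELISA 24 hours after chemical dosing. Bidirectional fitting relative to DMSO, with overt cytotoxicity tracked by parallel SRB total-protein staining (0.1% SRB, 10% TCA fixation, 560 nm).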

[10] = BSK_hDFCGF_SRB: Viability Assessment in the BioMAP Diversity Plus: hDFCGF Assay (AID 2283061); details: primary human foreskin fibroblasts;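 note: cells exposed to compound for 24 h before the read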
Summary of the method: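 Human foreskin fibroblasts in 96-well plates were treated 24 h. Total protein was measured by 0.1% SRB staining after 10% TCA fixation, read at 560 nm. Data were fitted bidirectionally against DMSO.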

[11] = read-out: TIMP metallopeptidase inhibitor 1 (TIMP1), TIMP1 (gene 7076); test: BSK_hDFCGF_TIMP1: BioMAP Diversity Plus: hDFCGF Assay for TIMP metallopeptidase inhibitor 1 (TIMP1) Biomarker Activity (AID 2283062); details: primary human foreskin fibroblasts; actives raise or lower the signal
Summary of the method: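 Human foreskin fibroblast primary cultures dosed for 24 h; secreted/surface TIMP-1 quantified by ELISA. Bidirectional curve fitting against DMSO baseline; cytotoxicity tracked in parallel cultures by SRB total-protein staining.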

[12] = read-out: Monokine induced gamma interferon (MIG), CXCL9 (gene 4283); test: BSK_hDFCGF_MIG: BioMAP Diversity Plus: hDFCGF Assay for Monokine induced gamma interferon (MIG) Biomarker Activity (AID 2283063); details: primary human foreskin fibroblasts; actives raise or lower the signal
Summary of the method: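 MIG/CXCL9 measured by ELISA 24 h after dosing primary human skin fibroblasts. Activity fitted in both directions against DMSO controls. Cytotoxicity was checked in parallel cultures by SRB staining read at 560 nm.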

[13] = read-out: Matrix Metallopeptidase 1 (MMP1), MMP1 (gene 4312); test: BSK_hDFCGF_MMP1: BioMAP Diversity Plus: hDFCGF Assay for Matrix Metallopeptidase 1 (MMP1) Biomarker Activity (AID 2283064); details: primary human foreskin fibroblasts; actives raise or lower the signal
Summary of the method: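 hDFCGF primary fibroblasts (human foreskin); chemical added; 24 h; MMP1 by ELISA; bidirectional fit vs DMSO.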

[14] = read-out: Vascular cell adhesion molecule 1 (VCAM1), VCAM1 (gene 7412); test: BSK_hDFCGF_VCAM1: BioMAP Diversity Plus: hDFCGF Assay for Vascular cell adhesion molecule 1 (VCAM1) Biomarker Activity (AID 2283065); details: primary human foreskin fibroblasts; actives raise or lower the signal;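 for AC50: VCAM-1 protein level quantified by ELISA after 24 h chemical exposure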
Summary of the method: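 Human foreskin fibroblast primary cells dosed with chemical, VCAM-1 measured by ELISA at 24 h. Bidirectional curve fitting relative to DMSO as negative control/baseline.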

[15] = read-out: Plasminogen activator inhibitor-1 (PAI1), SERPINE1 (gene 5054); test: BSK_hDFCGF_PAI1: BioMAP Diversity Plus: hDFCGF Assay for Plasminogen activator inhibitor-1 (PAI1) Biomarker Activity (AID 2283066); details: primary human foreskin fibroblasts; actives raise or lower the signal
Summary of the method: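 Human foreskin fibroblasts in the hDFCGF system were dosed with compound for 24 h; PAI-1 was quantified by ELISA. Bidirectional curve fitting used DMSO as negative control and baseline.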

[16] = read-out: Intercellular Adhesion Molecule 1 (ICAM1), ICAM1 (gene 3383); test: BSK_KF3CT_ICAM1: BioMAP Diversity Plus: KF3CT Assay for Intercellular Adhesion Molecule 1 (ICAM1) Biomarker Activity (AID 2283067); details: primary human keratinocytes with fibroblasts; actives raise or lower the signal
Summary of the method: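 Human keratinocyte–foreskin fibroblast co-culture was treated for 24 h. Cell-surface ICAM-1 was quantified by ELISA, fitted bidirectionally relative to DMSO. Cytotoxicity was checked in parallel cultures by SRB total-protein staining.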

[17] = read-out: Interferon-gamma inducible Protein 10 (IP10), CXCL10 (gene 3627); test: BSK_KF3CT_IP10: BioMAP Diversity Plus: KF3CT Assay for Interferon-gamma inducible Protein 10 (IP10) Biomarker Activity (AID 2283068); details: primary human keratinocytes with fibroblasts; actives raise or lower the signal
Summary of the method: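 KF3CT co-culture (keratinocytes + foreskin fibroblasts), 24 h compound, IP-10 by ELISA; bidirectional fit vs DMSO baseline.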

[18] = BSK_KF3CT_SRB: Viability Assessment in the BioMAP Diversity Plus: KF3CT Assay (AID 2283069); details: primary human keratinocytes with fibroblasts;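 note: total protein by sulforhodamine B staining as a cytotoxicity measure; read 24 h after compound addition; fitted for both signal gain and loss against DMSO baseline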
Summary of the method: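 Keratinocytes co-cultured with foreskin fibroblasts (human primary); chemical added, 24 h; fix 10% TCA, stain 0.1% SRB, A560. Bidirectional fit vs DMSO.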

[19] = read-out: Interleukin-1 alpha (IL1a), IL1A (gene 3552); test: BSK_KF3CT_IL1a: BioMAP Diversity Plus: KF3CT Assay for Interleukin-1 alpha (IL1a) Biomarker Activity (AID 2283070); details: primary human keratinocytes with fibroblasts; actives raise or lower the signal
Summary of the method: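 Chemicals were dosed onto co-cultured human keratinocytes and foreskin fibroblasts, IL-1a was quantified by ELISA at 24 h, and activity was fitted in both directions relative to DMSO controls.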

[20] = read-out: Collagen III, COL3A1 (gene 1281); test: BSK_hDFCGF_CollagenIII: BioMAP Diversity Plus: hDFCGF Assay for Collagen III Biomarker Activity (AID 2283056); details: primary human foreskin fibroblasts; actives raise or lower the signal
Summary of the method: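 Human foreskin fibroblast primary cultures sampled 24 h after dosing; Collagen III quantified by ELISA. Signal fitted bidirectionally against DMSO baseline.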

Measured: AC50

CN1C(=O)CC[C@H]1c1cccnc1
not listed: [20]
inactive: all other assays above

COc1cccc([C@H](O)C2CCN(CCc3ccc(F)cc3)CC2)c1OC
not listed: [15]
inactive: all other assays above

Clc1ccccc1C(c1ccccc1)(c1ccccc1)n1ccnc1
inactive: [6]
active: [1] 4.88 µM | [2] 20 µM | [3] 9.81 µM | [4] 28.4 µM | [5] 31.9 µM | [7] 9.77 µM | [8] 5.53 µM | [9] 5.68 µM | [10] 9.78 µM | [11] 9.85 µM | [12] 8.88 µM | [13] 7.77 µM | [14] 8.14 µM | [16] 11.5 µM | [17] 8.61 µM | [18] 5.3 µM | [19] 10.4 µM

Clc1cc(Cl)c2c(c1)N=C1CCCCCN1C2
inactive: all assays above

CCCCCCCCN(C)CCCCCCCC
not listed: [15] | [20]
inactive: all other assays above

CO[C@H]1/C=C/O[C@@]2(C)Oc3c(C)c(O)c4c(O)c(c(/C=N/N5CCN(C)CC5)c(O)c4c3C2=O)NC(=O)/C(C)=C\C=C\[C@H](C)[C@H](O)[C@@H](C)[C@@H](O)[C@@H](C)[C@H](OC(C)=O)[C@@H]1C
active: [8] 19.4 µM
not listed: [13]
inactive: all other assays above
